Several values for one entry are separate records, joined by “and”; a condition that tells them apart may be missing. Equal values may be shown once. Results filed as inconclusive are left out. Values without a mark were called inactive. Activity calls are given as the source filed them. Unless noted, calls follow the shape of the dose curve; as a rule, active = well fitted curve in the direction sought with a large enough effect; inconclusive = small, poorly fitted or top-dose-only effect, or another doubt; inactive = no such curve, though single readings can be large; an effect the other way counts as inactive or inconclusive.

The target in experiment [1] is Cellular tumor antigen p53 (Homo sapiens) (UniProt P04637). The experiment can be described thus: Primary qHTS for small molecule compounds that upregulate eGFP-tagged delta133p53alpha (in N-terminal) cells. (AID 2060322).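 Also: cells pre-induced with doxycycline then dosed without doxycycline; series mostly up to about 56 µM; 0% = DMSO vehicle and 100% = reference activator; nearly all actives have a fitted effect of over 75% in size.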 To be noted: NCI-H358 eGFP-delta133p53alpha fluorescence, 24 h; activation: hits give high values. The essentials:
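NCI-H358 cells pre-induced 24 h with 10 ng/ml doxycycline for eGFP-delta133p53alpha, plated dox-free and exposed 24 h at 37C to titrated compounds. Fixed, Hoechst-stained; gated GFP peak intensity by laser scanning cytometry, normalized to DMSO (0%) and 57.5 uM 5-azacytidine (100%).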
(qHTS replaces the single test concentration by a dilution series.)

For experiment [2] the target is unchanged. The experiment can be described thus: Primary qHTS for small molecule compounds that upregulate eGFP-tagged delta133p53alpha (in C-terminal) cells. (AID 2060324). Also: potency is read from the fitted curve at half-maximal effect. In short, it runs like this:
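Readout: filtered GFP peak intensity of gated cells (laser scanning cytometer), normalized plate-wise to intraplate controls, DMSO wells = 0% activity. Cells: NCI-H358 D133p53a-eGFP, dox 100 ng/ml 24 h beforehand, then compound 24 h, 37 °C.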

The target of experiment [3] is Aldehyde dehydrogenase, mitochondrial (Homo sapiens) (UniProt P05091). The experiment can be described thus: qHTS for Inhibitors of the Aldehyde Dehydrogenase Family (ALDH2) Validation screens (AID 2061302; active = well fitted inhibition curve with a large enough effect; title and protocol of this record describe different tests; also: potency is read from the fitted curve at half-maximal effect).

Chain of Cellular tumor antigen p53 (Homo sapiens) (P04637 whole entry, looked up): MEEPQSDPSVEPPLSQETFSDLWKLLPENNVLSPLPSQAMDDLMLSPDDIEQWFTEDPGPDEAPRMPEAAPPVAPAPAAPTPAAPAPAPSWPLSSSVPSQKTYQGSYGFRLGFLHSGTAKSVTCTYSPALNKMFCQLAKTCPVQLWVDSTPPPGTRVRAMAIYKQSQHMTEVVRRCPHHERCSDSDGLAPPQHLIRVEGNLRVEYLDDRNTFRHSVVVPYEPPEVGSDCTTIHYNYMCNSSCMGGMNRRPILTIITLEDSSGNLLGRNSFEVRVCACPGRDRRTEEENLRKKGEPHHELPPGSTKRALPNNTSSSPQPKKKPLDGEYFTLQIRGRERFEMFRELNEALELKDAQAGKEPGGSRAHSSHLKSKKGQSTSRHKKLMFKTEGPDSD

`NCCC1CCCC(CCN)N1` (centres undefined): in experiment [1], the activation was 10.3%. The Potency entry in experiment [2] and in experiment [3] was “inactive” in each case.
Regarding `C=CCn1c(=O)c2c(nc(-c3ccc(S(=O)(=O)O)cc3)n2C)n(C)c1=O`, the activation in experiment [1] is -9.98%. For the same compound, the Potency entry in experiment [2] and in experiment [3] was “inactive” each time.
With `CSc1ccc2c(c1)C(N1CCN(C)CC1)Cc1ccccc1S2` (centres undefined), the activation in experiment [1] is 48%. The Potency entry in experiment [2] and in experiment [3] was “inactive” throughout.
In the case of `CC(O)C(O)[C@H]1CNc2nc(N)[nH]c(=O)c2N1` (some centres undefined), in experiment [1], the activation was -13.4%. In experiment [2], the Potency entry is “inactive”. The Potency in experiment [3] is 8.91 µM (active).
The like results for `CN1C2CCC1CC(OC(=O)C(O)c1ccccc1)C2` (centres undefined) were, in that order, 8.16%, “inactive” and “inactive”.
The like results for `Nc1ncnc2c1ncn2C1CCCC1` were, in that order, -5.11%, “inactive” and “inactive”.
On the same counts, the results for `CC(C)COC(=O)OCN1C(=O)CN(CCN2CC(=O)N(COC(=O)OCC(C)C)C(=O)C2)CC1=O` are -13.5%, “inactive” and “inactive”.
Turning to `CCCCCC[C@@H]([C@@H](C)O)n1cnc2c(N)ncnc21`, in experiment [1], the activation is -41.6%. The Potency entry in experiment [2] and in experiment [3] was “inactive” throughout.
For the compound `O=c1[nH]c(=O)c2nc3ccccc3nc2[nH]1`, in experiment [1], the activation is -4.5%. The Potency entry in experiment [2] and in experiment [3] was “inactive” in each case.
Regarding `CC(C)(C)c1onc(OCP(=O)(O)O)c1CC(N)C(=O)O` (centres undefined), the activation in experiment [1] was 5.95%. Moreover, the Potency result in experiment [2] and in experiment [3] was “inactive” throughout.
`CN1CCc2cc(NC(=O)Nc3cccnc3)ccc21`: in experiment [1], the activation was -9.58%. Besides, the Potency entry in experiment [2] and in experiment [3] was “inactive” in each case.
Take `CCCN(CCc1ccccc1)C1CCc2c(O)cccc2C1` (centres undefined): the activation in experiment [1] was -29.6%. Besides, the Potency result in experiment [2] and in experiment [3] was “inactive” throughout.
For the compound `COCCOc1cc2ncnc(Cl)c2cc1OCCOC`, the activation in experiment [1] was -22.2%. The Potency entry in experiment [2] and in experiment [3] was “inactive” in each case.
In the case of `CNCC(O)c1ccc(O)c(O)c1` (centres undefined), the activation in experiment [1] was 7.34%. Moreover, the Potency entry in experiment [2] and in experiment [3] was “inactive” throughout.
As for `CN(C)CCCc1cc(C(=O)Nc2ccc(-c3ccncc3)cc2)ccc1O`, the activation in experiment [1] is -14.9%. The Potency result in experiment [2] and in experiment [3] was “inactive” throughout.
In the case of `CCCCCCCCCC[Si](C)(C)CCC(=O)NC(Cc1ccc(C)cc1)c1ccccc1` (centres undefined), the activation in experiment [1] is -9.05%. Further, the Potency entry in experiment [2] and in experiment [3] was “inactive” in each case.
As to `O=c1cc(O)cc(/C=C/c2ccc(O)c(O)c2)o1`, the activation in experiment [1] is -54.7%. The Potency entry in experiment [2] and in experiment [3] was “inactive” in each case.
Consider `Nc1ncnc2c1ncn2[C@@H]1O[C@H](COP(=O)(O)OP(=O)(O)OP(=O)(O)OP(=O)(O)OC[C@@H]2O[C@H](n3cnc4c(N)ncnc43)[C@@H](O)[C@H]2O)[C@@H](O)[C@H]1O`, for which the activation in experiment [1] is -42.2%. For the same compound, the Potency entry in experiment [2] and in experiment [3] was “inactive” each time.
Consider `Nc1nc2c(cnn2CCc2ccccc2)c2nc(-c3ccco3)nn12`, for which, in experiment [1], the activation is -28.5%. The Potency entry in experiment [2] and in experiment [3] was “inactive” throughout.
As to `CCNC(=O)[C@H]1O[C@@H](n2cnc3c(N)nc(NCCc4ccc(CCC(=O)O)cc4)nc32)[C@H](O)C1O` (some centres undefined), the activation in experiment [1] was -0.799%. Besides, the Potency entry in experiment [2] and in experiment [3] was “inactive” in each case.
`C1CCc2nnnn2CC1`: the activation in experiment [1] was -8.09%. The Potency entry in experiment [2] and in experiment [3] was “inactive” each time.
In the case of `NC(N)=Nc1nc(CSCC/C(N)=N/S(N)(=O)=O)cs1`, the activation in experiment [1] was -9.6% and 12.2%. In addition, the Potency result in experiment [2] and in experiment [3] was “inactive” in each case.
Take `O=c1[nH]c(=S)[nH]c(-c2ccccc2)c1Cc1c(O)ccc2ccccc12`: the activation in experiment [1] is -41.1%. Besides, the Potency result in experiment [2] and in experiment [3] was “inactive” each time.
Turning to `CC(N)(Cc1ccc(O)c(O)c1)C(=O)O` (centres undefined), in experiment [1], the activation was -16.9%. For the same compound, the Potency entry in experiment [2] and in experiment [3] was “inactive” throughout.
Consider `CN1CCc2ccccc2Cc2[nH]c3ccccc3c2CC1`, for which the activation in experiment [1] was -5.31%. For the same compound, in experiment [2], the Potency was 26.9 µM (active). For the same compound, the Potency result in experiment [3] is “inactive”.
With `COc1cc2c(cc1OC)-c1cc(=Nc3c(C)cc(C)cc3C)n(C)c(=O)n1CC2`, the activation in experiment [1] is -30.7%. For the same compound, the Potency entry in experiment [2] and in experiment [3] was “inactive” throughout.
Take `CC(=O)Oc1cc(C(C)C)c(OCCN(C)C)cc1C`: the activation in experiment [1] is -0.837% and 6.26%. Besides, the Potency result in experiment [2] and in experiment [3] was “inactive” in each case.
For `COc1cc2c(CCNC(C)=O)c[nH]c2cc1O`, in experiment [1], the activation is -10.8%. Further, the Potency result in experiment [2] and in experiment [3] was “inactive” throughout.
As to `NS(=O)(=O)c1cc2c(cc1Cl)NC(C1CC3C=CC1C3)NS2(=O)=O` (centres undefined), the activation in experiment [1] is -1.69% and -18.7%. In addition, the Potency entry in experiment [2] and in experiment [3] was “inactive” each time.
As for `N.N.O=C(O)C1(C(=O)O)CCC1.[Pt+2]`, in experiment [1], the activation was -8.5%. Further, the Potency result in experiment [2] and in experiment [3] was “inactive” throughout.
In the case of `CCN(CC)CCNC(=O)c1ccc(NS(C)(=O)=O)cc1`, the activation in experiment [1] is -1.7%. Further, the Potency entry in experiment [2] and in experiment [3] was “inactive” each time.
Turning to `c1cnc(N2CCN(Cc3ccc4c(c3)OCO4)CC2)nc1`, in experiment [1], the activation is 8.37% and 9.57%. In addition, the Potency entry in experiment [2] and in experiment [3] was “inactive” throughout.
Consider `COc1ccccc1CNCCCCCCNCCCCCCCCNCCCCCCNCc1ccccc1OC`, for which the activation in experiment [1] is -23.6%. For the same compound, the Potency entry in experiment [2] and in experiment [3] was “inactive” throughout.
`N=C(N)SCCc1cnc[nH]1`: the activation in experiment [1] was -28.5%. In addition, the Potency entry in experiment [2] and in experiment [3] was “inactive” throughout.
On to `O=C(CCCN1CCC(O)(c2cccc(C(F)(F)F)c2)CC1)c1ccc(F)cc1`, for which, in experiment [1], the activation was 13.4% and 14.3%. Also, the Potency entry in experiment [2] and in experiment [3] was “inactive” each time.
For `COc1ccc(NC(=O)c2ccc(-c3ccc(-c4noc(C)n4)cc3C)cc2)cc1N1CCN(C)CC1`, in experiment [1], the activation was -47.1%. For the same compound, the Potency entry in experiment [2] and in experiment [3] was “inactive” in each case.
Take `NC[C@@H]1O[C@H](C23CC4CC(CC(C4)C2)C3)Cc2c1ccc(O)c2O`: the activation in experiment [1] was 44.4%. Moreover, the Potency in experiment [2] was 23.9 µM (active). Moreover, the Potency entry in experiment [3] is “inactive”.
As to `NC(Cc1ccc(Cl)cc1)C(=O)O` (centres undefined), the activation in experiment [1] is -15.1% and -12.2%. Also, the Potency entry in experiment [2] and in experiment [3] was “inactive” each time.

Values taken from PubChem BioAssay (NCATS).
